Source: PubChem BioAssay (NCI)
Compounds without any hit were thinned out: in the full panel of roughly 79,000, 15% have a hit. Calls of active or inactive are those of the source. Cut-off read from the data, not from the text of the source: active = growth inhibition above about 70%; inactive = the rest.

What was measured:
[1] = NCI Yeast Anticancer Drug Screen. Data for the mlh1 strain (AID 171);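 note: 0% = growth of vehicle-treated control cultures of the same strain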; conditions: S. cerevisiae mlh1 strain growth inhibition, active compounds read high
In short: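 Vehicle-normalised growth inhibition of a repair- or checkpoint-altered yeast strain following compound treatment.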

[2] = NCI Yeast Anticancer Drug Screen. Data for the sgs1 strain (AID 173);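 note: 0% = growth of vehicle-only control cultures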; conditions: S. cerevisiae sgs1 mutant, active compounds read high
In short: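 Screen format: yeast with repair or checkpoint alterations, compound exposure, growth read relative to vehicle.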

[3] = NCI Yeast Anticancer Drug Screen. Data for the mlh1 rad18 strain (AID 175); conditions: S. cerevisiae mlh1 rad18 strain growth inhibition, active compounds read high
In short: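 Vehicle-treated cultures served as the reference for growth inhibition in a yeast strain carrying DNA damage repair alterations exposed to each compound.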

[4] = NCI Yeast Anticancer Drug Screen. Data for the rad18 strain (AID 177); conditions: S. cerevisiae rad18 mutant growth inhibition, active compounds read high
In short: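 Test articles were incubated with altered yeast defective in DNA damage repair. Results are given as inhibition of growth versus vehicle.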

[5] = NCI Yeast Anticancer Drug Screen. Data for the rad52 strain (AID 147);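 note: 0% = growth of vehicle-treated control cultures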; conditions: S. cerevisiae rad52 mutant growth inhibition, active compounds read high
In short: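 Vehicle-treated cultures served as the reference for growth inhibition of compound-exposed yeast bearing a DNA repair mutation.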

[6] = NCI Yeast Anticancer Drug Screen. Data for the wt1 strain (AID 149);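 note: 0% = growth of vehicle-treated wt1 cultures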; conditions: S. cerevisiae wt1 strain (SPY 50644) growth inhibition, active compounds read high
In short: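 Each compound is tested on wt1 yeast and the loss of growth versus vehicle gives the inhibition value.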

[7] = NCI Yeast Anticancer Drug Screen. Data for the rad50EPP+ strain (AID 151);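 note: 0% = growth of vehicle-treated control cultures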; conditions: S. cerevisiae rad50 mutant strain, active compounds read high
In short: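 In this screen, rad50EPP+ yeast were exposed to compounds. Growth inhibition was scored against vehicle-treated controls.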

[8] = NCI Yeast Anticancer Drug Screen. Data for the mgt1 strain (AID 153); conditions: S. cerevisiae mgt1 mutant growth inhibition, active compounds read high
In short: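 mgt1 strain exposed; growth vs vehicle control recorded as inhibition.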

[9] = NCI Yeast Anticancer Drug Screen. Data for the rad50 strain (AID 155);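 note: 0% = growth of vehicle-only cultures of the same strain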; conditions: S. cerevisiae rad50 strain growth inhibition, active compounds read high
In short: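 Vehicle-treated cultures provide the reference for the growth inhibition reported for compound-exposed, repair-deficient yeast.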

[10] = NCI Yeast Anticancer Drug Screen. Data for the mec2-1 strain (AID 157); conditions: S. cerevisiae mec2-1 strain, active compounds read high
In short: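 Vehicle-treated cultures served as reference for growth inhibition of compound-exposed mec2-1 yeast.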

[11] = NCI Yeast Anticancer Drug Screen. Data for the rad14 strain (AID 159);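 note: 0% = growth of vehicle-treated control cultures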; conditions: S. cerevisiae rad14 strain growth inhibition, active compounds read high
In short: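 Inhibition of growth is reported for a repair-deficient yeast mutant following compound treatment, calculated relative to cultures that received vehicle.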

[12] = NCI Yeast Anticancer Drug Screen. Data for the sgs1 mgt1 strain (AID 161);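 note: 0% = growth of cultures given vehicle only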; conditions: S. cerevisiae sgs1 mgt1 strain, active compounds read high
In short: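 Mutant yeast exposed to compound; growth scored against vehicle-only wells.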

[13] = NCI Yeast Anticancer Drug Screen. Data for the CLN2oe strain (AID 163);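 note: 0% = growth of vehicle-only control cultures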; conditions: S. cerevisiae CLN2oe strain, active compounds read high
In short: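 Inhibition relative to vehicle-treated yeast is reported. Cells: strain with genetic alteration in cell-cycle control, grown with compound.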

[14] = NCI Yeast Anticancer Drug Screen. Data for the bub3 strain (AID 167); conditions: S. cerevisiae bub3 mutant strain, active compounds read high
In short: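 Mutant yeast screening strain plus compound; vehicle-treated cultures serve as the 0% inhibition reference.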

[15] = NCI Yeast Anticancer Drug Screen. Data for the wt2 strain (AID 169); conditions: S. cerevisiae wt2 strain growth inhibition, active compounds read high
In short: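 Inhibition of yeast growth was determined after compound treatment, normalised to controls receiving only vehicle.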

[16] = NCI Yeast Anticancer Drug Screen. Data for the cln2 rad14 strain (AID 165);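 note: 0% = growth equal to vehicle treated cultures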; conditions: S. cerevisiae cln2 rad14 strain, active compounds read high
In short: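 Each compound was tested on cln2 rad14 yeast. Inhibition of growth was calculated against vehicle-exposed controls.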

[17] = at 5.0 µM (retest, dose inferred, filed as 0.5)
[18] = at 50.0 µM (retest, dose inferred, filed as 5.0)

Measured: growth inhibition

CC(Br)C(=O)c1ccc2cc(Br)c3ccccc3c2c1 (stereo unspecified)
inactive: [1]; at 1.2 µM 4% | [1]; at 3.7 µM 4% | [1]; at 11.0 µM 6% | [1]; at 33.0 µM -11% | [1]; at 100.0 µM 17% | [2]; at 1.2 µM 3% | [2]; at 3.7 µM 8% | [2]; at 11.0 µM 14% | [2]; at 33.0 µM 17% | [2]; at 100.0 µM 17% | [3]; [17] 9% | [3]; [18] 38% | [3]; at 50.0 µM 68.3% | [4]; at 1.2 µM 5% | [4]; at 3.7 µM 5% | [4]; at 11.0 µM 17% | [4]; at 33.0 µM 18% | [4]; at 100.0 µM 22%

CC1(Cl)CC(O)C2(CC1Br)C1(C)OC1C1OC1(Br)C2(C)C (stereo unspecified)
inactive: [5]; at 1.2 µM 14% | [5]; at 3.7 µM 19% | [5]; at 11.0 µM 31% | [5]; at 33.0 µM 66% | [6]; at 1.2 µM 1% | [6]; at 3.7 µM -20% | [6]; at 11.0 µM -2% | [6]; at 33.0 µM 60% | [7]; at 1.2 µM -9% | [7]; at 3.7 µM -12% | [7]; at 11.0 µM -21% | [7]; at 33.0 µM 2% | [8]; at 1.2 µM -18% | [8]; at 3.7 µM -14% | [8]; at 11.0 µM -1% | [9]; at 1.2 µM -8% | [9]; at 3.7 µM -12% | [9]; [17] 12% | [9]; at 11.0 µM 1% | [9]; at 50.0 µM 62.6% | [10]; at 1.2 µM -29% | [10]; at 3.7 µM -21% | [10]; [17] 0% | [10]; at 11.0 µM -23% | [10]; at 33.0 µM 39% | [10]; [18] 53% | [10]; at 50.0 µM 59.2% | [11]; at 1.2 µM -18% | [11]; at 3.7 µM -14% | [11]; at 11.0 µM -23% | [11]; at 33.0 µM 61% | [12]; [17] 2% | [12]; at 50.0 µM 67.8% | [13]; at 1.2 µM 2% | [13]; at 3.7 µM 3% | [13]; at 11.0 µM 5% | [13]; at 33.0 µM 31% | [14]; at 1.2 µM -15% | [14]; at 3.7 µM 1% | [14]; [17] 29% | [14]; at 11.0 µM 1% | [14]; at 33.0 µM 35% | [15]; at 1.2 µM -10% | [15]; at 3.7 µM -5% | [15]; at 11.0 µM -1% | [15]; at 33.0 µM 62% | [1]; at 1.2 µM -19% | [1]; at 3.7 µM -22% | [1]; at 11.0 µM -18% | [1]; at 33.0 µM 66% | [2]; at 1.2 µM -25% | [2]; at 3.7 µM -33% | [2]; at 11.0 µM -17% | [3]; [17] -13% | [3]; at 50.0 µM 62.6% | [4]; at 1.2 µM -15% | [4]; at 3.7 µM -7% | [4]; at 11.0 µM 25%
active: [5]; at 100.0 µM 98% | [6]; at 100.0 µM 98% | [7]; at 100.0 µM 73% | [8]; at 33.0 µM 74% | [8]; at 100.0 µM 98% | [9]; at 33.0 µM 73% | [9]; [18] 79% | [9]; at 100.0 µM 97% | [10]; at 100.0 µM 98% | [11]; at 100.0 µM 97% | [12]; [18] 86% | [13]; at 100.0 µM 98% | [14]; [18] 89% | [14]; at 50.0 µM 73.5% | [14]; at 100.0 µM 98% | [15]; at 100.0 µM 98% | [1]; at 100.0 µM 97% | [2]; at 33.0 µM 78% | [2]; at 100.0 µM 98% | [3]; [18] 80% | [4]; at 33.0 µM 76% | [4]; at 100.0 µM 98%

CNC(=O)OCc1c(COC(=O)NC)c(-c2ccc(-c3ccccc3)cc2)n(C)c1C
inactive: [5]; at 1.2 µM -36% | [5]; at 3.7 µM -41% | [5]; at 11.0 µM -27% | [5]; at 33.0 µM 26% | [5]; at 100.0 µM 68% | [6]; at 1.2 µM -7% | [6]; at 3.7 µM -16% | [6]; at 11.0 µM -12% | [6]; at 33.0 µM 10% | [6]; at 100.0 µM 23% | [7]; at 1.2 µM -33% | [7]; at 3.7 µM -31% | [7]; at 11.0 µM -28% | [7]; at 33.0 µM -14% | [7]; at 100.0 µM -1% | [8]; at 1.2 µM -11% | [8]; at 3.7 µM -5% | [8]; at 11.0 µM -6% | [8]; at 33.0 µM 2% | [8]; at 100.0 µM 10% | [9]; at 1.2 µM -46% | [9]; at 3.7 µM -15% | [9]; [17] 25% | [9]; at 11.0 µM -26% | [9]; at 33.0 µM 16% | [9]; at 50.0 µM 64% | [10]; at 1.2 µM -17% | [10]; at 3.7 µM -18% | [10]; [17] 16% | [10]; at 11.0 µM 3% | [10]; at 33.0 µM -8% | [10]; [18] 46% | [10]; at 50.0 µM 13.4% | [10]; at 100.0 µM 1% | [12]; [17] -5% | [12]; [18] 25% | [12]; at 50.0 µM -2.7% | [13]; at 1.2 µM -29% | [13]; at 3.7 µM -2% | [13]; at 11.0 µM -20% | [13]; at 33.0 µM -5% | [13]; at 100.0 µM -9% | [16]; [17] 24% | [16]; [18] 56% | [16]; at 50.0 µM -6.8% | [14]; at 1.2 µM -10% | [14]; at 3.7 µM -15% | [14]; [17] -8% | [14]; at 11.0 µM -15% | [14]; at 33.0 µM 0% | [14]; [18] 23% | [14]; at 50.0 µM -13.5% | [14]; at 100.0 µM -1% | [15]; at 1.2 µM -30% | [15]; at 3.7 µM -29% | [15]; at 11.0 µM -15% | [15]; at 33.0 µM -27% | [15]; at 100.0 µM 23% | [1]; at 1.2 µM -1% | [1]; at 3.7 µM 10% | [1]; at 11.0 µM -11% | [1]; at 33.0 µM 11% | [1]; at 100.0 µM -1% | [2]; at 1.2 µM -26% | [2]; at 3.7 µM -25% | [2]; at 11.0 µM -32% | [2]; at 33.0 µM -26% | [2]; at 100.0 µM 59% | [3]; [17] 24% | [3]; at 50.0 µM 58.8% | [4]; at 1.2 µM -25% | [4]; at 3.7 µM -42% | [4]; at 11.0 µM -61% | [4]; at 33.0 µM -42% | [4]; at 100.0 µM 52%
active: [9]; [18] 85% | [9]; at 100.0 µM 70% | [3]; [18] 75%
